Experimental data published in PubChem BioAssay (NCI).
About 83,000 compounds went through this panel and 20% of them were active in at least one assay; those are over-represented in the sample as a whole.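 Cells were grown in 96-well plates and exposed to the test compound at a single concentration for 48 hours; results are reported as percent growth, with values below 10 considered active.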 Calls of active or inactive are those of the source.

Assays:
Test in all cases: NCI-60 one-dose screen, 48 h (100 = growth as untreated, 0 = no growth, -100 = all killed)
SR leukemia = conditions: 10 µM unless noted
RPMI-8226 leukemia = conditions: 10 µM unless noted
OVCAR-8 ovarian = conditions: 10 µM unless noted
OVCAR-5 ovarian = conditions: 10 µM unless noted
OVCAR-4 ovarian = conditions: 10 µM unless noted
SK-OV-3 ovarian = conditions: 10 µM unless noted
IGROV1 ovarian = conditions: 10 µM unless noted
OVCAR-3 ovarian = conditions: 10 µM unless noted
HS 578T breast = conditions: 10 µM
NCI/ADR-RES ovarian = conditions: 10 µM unless noted
T-47D breast = conditions: 10 µM unless noted
BT-549 breast = conditions: 10 µM unless noted
MDA-MB-435 melanoma = conditions: 10 µM unless noted
SW-620 colon = conditions: 10 µM unless noted
MCF7 breast = conditions: 10 µM unless noted
HCT-116 colon = conditions: 10 µM unless noted
HCC-2998 colon = conditions: 10 µM
KM12 colon = conditions: 10 µM unless noted

Measured: growth

COc1cc2cc(NCc3ccc(F)cc3)nc(C)c2cc1OC
inactive: SR leukemia 22.2% | RPMI-8226 leukemia 14.2% | OVCAR-8 ovarian 51% | OVCAR-5 ovarian 53.4% | OVCAR-4 ovarian 96.7% | SK-OV-3 ovarian 75.3% | IGROV1 ovarian 59.1% | OVCAR-3 ovarian 68.2% | HS 578T breast 75.8% | NCI/ADR-RES ovarian 44.4% | T-47D breast 53.2% | BT-549 breast 29% | MDA-MB-435 melanoma 24.6% | SW-620 colon 21.8% | MCF7 breast 68.6% | HCC-2998 colon 42.3% | KM12 colon 42.3%
active: HCT-116 colon 9.34%

Cc1oc2c(C(=O)N/N=C\c3ccc(O)cc3O)c[nH]c2c1C
inactive: RPMI-8226 leukemia 25.3% | OVCAR-8 ovarian 13.7% | OVCAR-5 ovarian 30.7% | OVCAR-4 ovarian 10.8% | SK-OV-3 ovarian 20.6% | IGROV1 ovarian 24.1% | HS 578T breast 58.2% | T-47D breast 25.7% | MDA-MB-435 melanoma 42.8% | SW-620 colon 39.3% | HCT-116 colon 10.8% | KM12 colon 28.9%
active: SR leukemia 8.4% | OVCAR-3 ovarian -16% | NCI/ADR-RES ovarian 1.19% | BT-549 breast -8.94% | MCF7 breast 8.09% | HCC-2998 colon 9.7%

COc1ccc(-c2cc3c(oc2=O)-c2ccccc2OC3OC(C)=O)cc1 (stereo not given)
inactive: SR leukemia 80.7% | RPMI-8226 leukemia 83.1% | OVCAR-8 ovarian 107% | OVCAR-5 ovarian 111% | OVCAR-4 ovarian 90.7% | SK-OV-3 ovarian 93.4% | IGROV1 ovarian 103% | OVCAR-3 ovarian 109% | HS 578T breast 89% | NCI/ADR-RES ovarian 93.8% | T-47D breast 68.5% | BT-549 breast 102% | MDA-MB-435 melanoma 110% | SW-620 colon 98.7% | MCF7 breast 89.6% | HCT-116 colon 74% | KM12 colon 111%

Clc1ccc(C(Cn2ccnc2)OCc2ccsc2Cl)c(Cl)c1 (stereo not given)
inactive: SR leukemia 17.3% | RPMI-8226 leukemia 37.6% | OVCAR-8 ovarian 57.2% | OVCAR-5 ovarian 68.9% | OVCAR-4 ovarian 52.7% | SK-OV-3 ovarian 70.7% | IGROV1 ovarian 40.9% | OVCAR-3 ovarian 55.7% | HS 578T breast 30.8% | NCI/ADR-RES ovarian 23.1% | T-47D breast 43.5% | BT-549 breast 40% | SW-620 colon 45.1% | MCF7 breast 43.7% | HCT-116 colon 26.3% | HCC-2998 colon 53.8% | KM12 colon 24.6%
active: MDA-MB-435 melanoma -0.595%

COC(=O)[C@]12CC[C@@H](C)[C@H](C)[C@@H]1C1=CC[C@@H]3[C@@]4(C)C(c5cnco5)=C[C@@](C)(CO)C4=CC[C@@]3(C)[C@]1(C)CC2
inactive: SR leukemia 21.1% | RPMI-8226 leukemia 26.1% | OVCAR-8 ovarian 60.8% | OVCAR-5 ovarian 78.8% | OVCAR-4 ovarian 40.6% | SK-OV-3 ovarian 67.2% | IGROV1 ovarian 77.6% | OVCAR-3 ovarian 50.1% | HS 578T breast 72.8% | NCI/ADR-RES ovarian 53.9% | T-47D breast 14.7% | BT-549 breast 56.4% | MDA-MB-435 melanoma 60.5% | SW-620 colon 50.9% | MCF7 breast 37.1% | HCT-116 colon 22.6% | KM12 colon 37.2%

O=C1/C(=C\c2cccc(OCCCCCOc3ccc(Cl)cc3)c2)N=C2SCCCN12
inactive: SR leukemia 92.1% | RPMI-8226 leukemia 40.9% | OVCAR-8 ovarian 53% | OVCAR-5 ovarian 85.3% | OVCAR-4 ovarian 31.3% | SK-OV-3 ovarian 93.8% | IGROV1 ovarian 86.9% | OVCAR-3 ovarian 59.3% | HS 578T breast 87% | NCI/ADR-RES ovarian 45.4% | T-47D breast 26.4% | BT-549 breast 57.4% | MDA-MB-435 melanoma 46.1% | SW-620 colon 86.2% | MCF7 breast 68.5% | HCT-116 colon 52.7% | HCC-2998 colon 71% | KM12 colon 48.2%

COc1ccc(-c2cnc(-c3ccc(Cl)cc3)[nH]2)cc1OC
inactive: SR leukemia 42.7% | RPMI-8226 leukemia 33.1% | OVCAR-8 ovarian 98.9% | OVCAR-5 ovarian 98.2% | OVCAR-4 ovarian 89.9% | SK-OV-3 ovarian 94.6% | IGROV1 ovarian 52.5% | OVCAR-3 ovarian 103% | HS 578T breast 93.5% | NCI/ADR-RES ovarian 106% | T-47D breast 84.7% | BT-549 breast 132% | MDA-MB-435 melanoma 128% | SW-620 colon 95.9% | MCF7 breast 93.9% | HCT-116 colon 98.6% | KM12 colon 97.3%

CCc1cc2c(c3ccc(C(=O)CBr)cc13)CCCC2
inactive: SR leukemia 91.7% | RPMI-8226 leukemia 113% | OVCAR-8 ovarian 105% | OVCAR-5 ovarian 91.1% | OVCAR-4 ovarian 110% | SK-OV-3 ovarian 103% | IGROV1 ovarian 99.1% | OVCAR-3 ovarian 102% | HS 578T breast 98.8% | NCI/ADR-RES ovarian 93.5% | T-47D breast 71.2% | BT-549 breast 80.3% | MDA-MB-435 melanoma 107% | SW-620 colon 111% | MCF7 breast 93.1% | HCT-116 colon 102% | HCC-2998 colon 103% | KM12 colon 103%

O=C1CSC(c2c(F)cccc2Cl)N1NC(=O)C(O)(c1ccccc1)c1ccccc1 (stereo not given)
inactive: SR leukemia 95.5% | RPMI-8226 leukemia 94% | OVCAR-8 ovarian 98.3% | OVCAR-5 ovarian 103% | OVCAR-4 ovarian 97.4% | SK-OV-3 ovarian 101% | IGROV1 ovarian 72% | OVCAR-3 ovarian 100% | HS 578T breast 90.1% | NCI/ADR-RES ovarian 95.4% | T-47D breast 93.3% | BT-549 breast 104% | MDA-MB-435 melanoma 104% | SW-620 colon 99.9% | MCF7 breast 110% | HCT-116 colon 94.8% | KM12 colon 108%

N#CC(C#N)=NO
inactive: SR leukemia 97.1% | RPMI-8226 leukemia 101% | OVCAR-8 ovarian 103% | OVCAR-5 ovarian 104% | OVCAR-4 ovarian 113% | SK-OV-3 ovarian 89.1% | IGROV1 ovarian 101% | OVCAR-3 ovarian 111% | HS 578T breast 99.6% | NCI/ADR-RES ovarian 100% | T-47D breast 102% | BT-549 breast 103% | SW-620 colon 100% | MCF7 breast 96.1% | HCT-116 colon 92.5% | HCC-2998 colon 96.3% | KM12 colon 103%

COc1cc(-c2cc(-c3ccc(Nc4ccnc5cc(Cl)ccc45)cc3)nc(N3CCOCC3)n2)cc(OC)c1OC
active: SR leukemia -10.7% | RPMI-8226 leukemia -5.21% | OVCAR-8 ovarian 9.73% | OVCAR-4 ovarian -48.3% | IGROV1 ovarian 1.69% | OVCAR-3 ovarian -47.7% | HS 578T breast 3.06% | NCI/ADR-RES ovarian 9.9% | MDA-MB-435 melanoma -35% | SW-620 colon 1.68% | MCF7 breast 4.34% | HCT-116 colon -63.3%
inactive: OVCAR-5 ovarian 55.5% | SK-OV-3 ovarian 98.6% | T-47D breast 12.8% | BT-549 breast 24.4% | HCC-2998 colon 18.7% | KM12 colon 25.2%

O=C(NCCO)Nc1ccc(-c2nc(N3CCOCC3)c3cccn3n2)cc1
active: SR leukemia 8.14% | RPMI-8226 leukemia 7.85% | OVCAR-8 ovarian 5.91% | OVCAR-5 ovarian -11% | OVCAR-4 ovarian -15.5% | SK-OV-3 ovarian -37.1% | IGROV1 ovarian -25.9% | OVCAR-3 ovarian 0.347% | HS 578T breast -34.5% | T-47D breast -32.6% | BT-549 breast -5.61% | MDA-MB-435 melanoma -6.22% | MCF7 breast 7.74%
inactive: NCI/ADR-RES ovarian 34.5% | SW-620 colon 22.3% | HCT-116 colon 20.4% | HCC-2998 colon 24% | KM12 colon 14.7%

CCN1CCN(Cc2ccc(NC(=O)Nc3nc(-c4cc(OC)c(OC)c(OC)c4)cs3)cc2C(F)(F)F)CC1
inactive: OVCAR-8 ovarian 14.1% | OVCAR-5 ovarian 71.3% | OVCAR-4 ovarian 14.1% | SK-OV-3 ovarian 36.1% | IGROV1 ovarian 49.5% | OVCAR-3 ovarian 22.8% | HS 578T breast 40% | BT-549 breast 45.3%
active: SR leukemia -32.6% | RPMI-8226 leukemia -26% | NCI/ADR-RES ovarian -6.84% | T-47D breast -23.9% | MDA-MB-435 melanoma -51.4% | SW-620 colon 3.34% | MCF7 breast -15.2% | HCT-116 colon -58% | HCC-2998 colon -36.6% | KM12 colon -56.8%

O=C(Cn1c(=O)ccn(CCCCCCCCOc2ccc(Br)cc2)c1=O)Nc1ccc(Oc2ccc(Cl)cc2)cc1
inactive: SR leukemia 28.7% | RPMI-8226 leukemia 34.2% | OVCAR-8 ovarian 63.9% | OVCAR-5 ovarian 108% | OVCAR-4 ovarian 53.4% | SK-OV-3 ovarian 65.3% | IGROV1 ovarian 77.2% | OVCAR-3 ovarian 83.7% | HS 578T breast 81.8% | NCI/ADR-RES ovarian 42.7% | T-47D breast 37.8% | BT-549 breast 54.1% | MDA-MB-435 melanoma 65.6% | SW-620 colon 73% | MCF7 breast 41.3% | HCT-116 colon 46.5% | KM12 colon 61.7%

Nc1c(Cl)cccc1[N+](=O)[O-]
inactive: SR leukemia 104% | RPMI-8226 leukemia 100% | OVCAR-8 ovarian 102% | OVCAR-5 ovarian 102% | OVCAR-4 ovarian 111% | SK-OV-3 ovarian 108% | IGROV1 ovarian 112% | OVCAR-3 ovarian 111% | HS 578T breast 87.8% | NCI/ADR-RES ovarian 102% | T-47D breast 110% | BT-549 breast 114% | MDA-MB-435 melanoma 105% | SW-620 colon 94.6% | MCF7 breast 99.1% | HCT-116 colon 112% | HCC-2998 colon 105% | KM12 colon 107%

C=C1CC[C@@H]2[C@](C)(COC(C)=O)[C@H](OC(C)=O)CC[C@@]2(C)[C@@H]1C/C=C1/C(=O)OC[C@H]1OC(C)=O
active: SR leukemia 5.73% | OVCAR-3 ovarian -21.3% | SW-620 colon -21.9% | HCT-116 colon -37.3%
inactive: RPMI-8226 leukemia 14.1% | OVCAR-8 ovarian 27.1% | OVCAR-5 ovarian 53.7% | OVCAR-4 ovarian 66.5% | SK-OV-3 ovarian 101% | IGROV1 ovarian 103% | HS 578T breast 100% | NCI/ADR-RES ovarian 25% | T-47D breast 42.8% | BT-549 breast 27.4% | MDA-MB-435 melanoma 33.1% | MCF7 breast 22.9% | HCC-2998 colon 67.3% | KM12 colon 52.8%

CCCCCCCC(=O)SCC/C=C/[C@@H]1CC(=O)NCc2cccc(n2)C2=N[C@@](C)(CS2)C(=O)N[C@@H](C(C)C)C(=O)N1
active: T-47D breast -7.49% | HCT-116 colon 2.91%
inactive: SR leukemia 18.9% | RPMI-8226 leukemia 17.1% | OVCAR-8 ovarian 32.1% | OVCAR-5 ovarian 25.5% | OVCAR-4 ovarian 34.4% | SK-OV-3 ovarian 10.3% | IGROV1 ovarian 26% | OVCAR-3 ovarian 22% | HS 578T breast 26.2% | NCI/ADR-RES ovarian 86.7% | BT-549 breast 41.4% | MDA-MB-435 melanoma 19.6% | SW-620 colon 69.3% | MCF7 breast 28.3% | HCC-2998 colon 12.6% | KM12 colon 24.9%
